Data published in PubChem BioAssay (Tox21).
Results filed as inconclusive are left out. A call without a number means that no potency is given here. The source made the active and inactive calls. Unless noted, calls come from the whole dose curve; as a rule, active = well fitted curve in the direction sought with a large enough effect in the repeat runs; inconclusive = weak or mixed curves; inactive = no such curve, though single readings can be large; an effect the other way counts as inactive or inconclusive.

Tests used:
[1] = qHTS assay for small molecule agonists of the p53 signaling pathway - cell viability (AID 651633; calls by dose curve;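 note: p53RE-bla HCT reporter cells with a stable beta-lactamase p53 reporter; nearly all actives have a fitted effect of over 30% in size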); conditions: p53RE-bla HCT-116 viability, ATP luminescence, 16 h; series mostly up to 83.3 µM
Outline: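 p53RE-bla cells, seeded at 4,000 per well and rested 5 h at 37 C/5% CO2, received compounds in DMSO for 16 h at 37 C. CellTiter-Glo was then added, and luminescence was read after 30 min at room temperature to gauge cytotoxicity.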

[2] = qHTS assay for small molecules that induce genotoxicity in human embryonic kidney cells expressing luciferase-tagged ATAD5 - cell viability (AID 651634; calls by dose curve; note: nearly all actives have a fitted effect of over 25% in size; note: potency is the fitted concentration of half-maximal effect); conditions: HEK293T ATAD5-luc cells viability, CellTiter-Fluor, 15.5 h; series mostly up to 83.3 µM
Outline: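 15.5 hr compound or vehicle exposure of HEK293T cells expressing luciferase-tagged ATAD5 at 37C; live-cell protease activity is read by fluorescence after 30 min of CellTiter-Fluor.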

[3] = qHTS assay for small molecule disruptors of the mitochondrial membrane potential - cell viability (AID 720634; calls by dose curve; note: nearly all actives have a fitted effect of over 20% in size; note: potency is the fitted concentration of half-maximal effect); conditions: HepG2 viability, ATP luminescence (CellTiter-Glo), 1 h; series mostly up to 83.2 µM
Outline: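 In this qHTS format, HepG2 cells plated overnight were pinned with compound, incubated 1 hr, and assayed for ATP luminescence with CellTiter-Glo after m-MPI dye addition.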

[4] = qHTS assay for small molecule disruptors of the mitochondrial membrane potential (AID 720635); conditions: HepG2 mitochondrial membrane potential, Mito-MPS dye ratio; series mostly up to 83.2 µM; note: potency is the fitted concentration of half-maximal effect
Outline: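 HepG2 cells (2,000/well) attached overnight at 37C, then took compound for 1 hr at 37C, 5% CO2. Mito-MPS dye was added for 30 min; fluorescence was read at 490/535 nm (monomers) and 540/590 nm (aggregates).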

[5] = qHTS assay to test for compound auto fluorescence at 590 nm (red) in HepG2 cells (AID 720674); conditions: HepG2 autofluorescence, red 540/590 nm, 1 h; series mostly up to 91.3 µM
Outline: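 Compound auto-fluorescence is scored relative to Rose Bengal sodium, measured at 540/590 nm in live HepG2 cultures after 1 hr compound contact (37 C, 5% CO2).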

[6] = qHTS assay to test for compound auto fluorescence at 535 nm (green) in HepG2 cells (AID 720675); conditions: green autofluorescence 485/535 nm, 1 h; series mostly up to 91.3 µM
[7] = qHTS assay to test for compound auto fluorescence at 460 nm (blue) in HEK293 cells (AID 720678); conditions: blue autofluorescence 405/460 nm; series mostly up to 91.3 µM
Outline: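 HEK293, 2,000 cells/well, 10% dialyzed FBS; attach 4-5 hr 37C; pin compound or DMSO; o/n 37C/5% CO2; fluorescence 405/460 nm; triamterene-equivalent units.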

[8] = qHTS assay to test for compound auto fluorescence at 590 nm (red) in HEK293 cells (AID 720679); conditions: red autofluorescence 540/590 nm; series mostly up to 91.3 µM
Outline: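 Intensity at 540nm excitation and 590nm emission is reported as Rose Bengal sodium-equivalent autofluorescence. Measurements followed overnight exposure (37C, 5% CO2) of HEK293 cells, 2,000 per well, to 23 nL compound.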

[9] = qHTS assay to test for compound auto fluorescence at 535 nm (green) in HEK293 cells (AID 720680); conditions: green autofluorescence 485/535 nm; series mostly up to 91.3 µM
[10] = qHTS assay to test for compound auto fluorescence at 460 nm (blue) in HEK293 cell free culture (AID 720681); conditions: cell-free medium, autofluorescence 405/460 nm (blue); series mostly up to 91.3 µM
Outline: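 Test compounds were pinned into cell-free culture medium (DMEM with 10% FBS) and fluorescence was read directly at Ex/Em 405/460 nm. Signals were expressed as fluorescence equivalents of triamterene, with DMSO vehicle as control.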

[11] = qHTS assay to test for compound auto fluorescence at 535 nm (green) in HEK293 cell free culture (AID 720682); conditions: cell-free medium, green autofluorescence 485/535 nm; series mostly up to 91.3 µM
Outline: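 Steps: dispense DMEM/10% FBS into empty wells; pin in compound or DMSO; measure fluorescence at 485/535 nm. Values are fluorescein equivalents.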

[12] = qHTS assay to test for compound auto fluorescence at 590 nm (red) in HEK293 cell free culture (AID 720683); conditions: cell-free medium autofluorescence, Ex540/Em590 red; series mostly up to 91.3 µM
Outline: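 Tox21 10K library compounds were pinned into cell-free DMEM with 10% FBS and fluorescence was read at excitation 540 nm. Activity is expressed as Rose Bengal sodium equivalency.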

[13] = qHTS assay to test for compound auto fluorescence at 590 nm (red) in HepG2 cell free culture (AID 720684); conditions: cell-free medium autofluorescence, red 540/590 nm; series mostly up to 91.3 µM
Outline: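 Ex 540 / Em 590 nm read of compound in cell-free MEM (10% FBS). Rose Bengal sodium reference.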

[14] = qHTS assay to test for compound auto fluorescence at 460 nm (blue) in HepG2 cell free culture (AID 720685); conditions: Cell-free culture medium, blue autofluorescence 405/460 nm; series mostly up to 91.3 µM
Outline: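 Cell-free plates of MEM plus 10% FBS received 23 nL compound or DMSO vehicle; blue-channel (405/460 nm) intensity scored against triamterene as reference fluorophore.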

[15] = qHTS assay to test for compound auto fluorescence at 535 nm (green) in HepG2 cell free culture (AID 720686); conditions: Cell-free medium, green autofluorescence 485/535 nm; series mostly up to 91.3 µM
[16] = qHTS assay to test for compound auto fluorescence at 460 nm (blue) in HepG2 cells (AID 720687); conditions: autofluorescence 405/460 nm, 1 h; series mostly up to 91.3 µM
Outline: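 Cells (2,000/well in MEM with 10% FBS) attached overnight at 37 C, then were exposed to compound or DMSO for 1 hr at 37 C, 5% CO2. Fluorescence read at Ex/Em 405/460 nm, expressed as triamterene-equivalent signal.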

[17] = biological target: Glucocorticoid receptor (Homo sapiens) (UniProt P04150); experiment: qHTS assay to identify small molecule agonists of the glucocorticoid receptor (GR) signaling pathway (AID 720691; active = well fitted activation curve with a large enough effect in the signal ratio in the repeat runs, not every such curve was filed as active; the % refers to the signal ratio); conditions: GR-bla HeLa, beta-lactamase reporter ratio, 18 h; series mostly up to 62.4 µM
Outline: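 Measures GR pathway activation through a GRE-beta-lactamase reporter stably integrated in HeLa cells, with 18 h compound treatment at 37 C and fluorescence detection using a FRET substrate.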

[18] = biological target: Glucocorticoid receptor (Homo sapiens) (UniProt P04150); experiment: qHTS assay to identify small molecule antagonists of the glucocorticoid receptor (GR) signaling pathway (AID 720692; active = well fitted inhibition curve with a large enough effect in the signal ratio in the repeat runs, not every such curve was filed as active; the % refers to the signal ratio); conditions: GR-bla HeLa, beta-lactamase FRET ratio, dexamethasone-stimulated, 18 h; series mostly up to 58.5 µM
Outline: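 Tox21 10K library screened in concentration-response for blockade of dexamethasone (5 nM final)-induced GRE-bla reporter activity in HeLa cells; 18 h treatment, fluorescence read.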

[19] = qHTS assay for small molecules that induce genotoxicity in human embryonic kidney cells expressing luciferase-tagged ATAD5 (AID 651632); conditions: HEK293T ATAD5-luciferase induction, 16 h; series mostly up to 83.3 µM; note: nearly all actives have a fitted effect of over 15% in size; note: potency is the fitted concentration of half-maximal effect
Outline: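 Concentration-response screen for ATAD5 upregulation in HEK293T luciferase reporter cells; 16 hr treatment at 37C, then luminescence after 30 min with Amplite at room temperature.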

Chain of Glucocorticoid receptor (Homo sapiens) (P04150 whole entry, looked up): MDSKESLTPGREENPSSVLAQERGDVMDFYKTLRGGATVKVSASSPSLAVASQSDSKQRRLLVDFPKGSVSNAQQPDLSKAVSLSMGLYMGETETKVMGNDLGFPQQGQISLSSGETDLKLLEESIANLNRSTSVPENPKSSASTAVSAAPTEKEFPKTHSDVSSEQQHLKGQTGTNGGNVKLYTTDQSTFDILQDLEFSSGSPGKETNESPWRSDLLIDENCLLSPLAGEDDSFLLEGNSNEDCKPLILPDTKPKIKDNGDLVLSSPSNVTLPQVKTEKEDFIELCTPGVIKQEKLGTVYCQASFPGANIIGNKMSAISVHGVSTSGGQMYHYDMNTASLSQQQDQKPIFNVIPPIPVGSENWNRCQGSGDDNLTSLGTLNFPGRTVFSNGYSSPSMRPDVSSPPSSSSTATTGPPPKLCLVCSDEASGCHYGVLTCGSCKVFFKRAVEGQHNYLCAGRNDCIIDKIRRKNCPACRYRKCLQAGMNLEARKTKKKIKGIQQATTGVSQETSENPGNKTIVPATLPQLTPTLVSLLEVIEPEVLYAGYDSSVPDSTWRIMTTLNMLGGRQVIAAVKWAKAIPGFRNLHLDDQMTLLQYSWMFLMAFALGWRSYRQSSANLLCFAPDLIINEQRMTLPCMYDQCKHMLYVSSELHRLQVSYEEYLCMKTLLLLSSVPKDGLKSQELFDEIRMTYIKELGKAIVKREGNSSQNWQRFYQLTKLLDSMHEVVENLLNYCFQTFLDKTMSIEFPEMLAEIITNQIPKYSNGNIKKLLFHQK

Row | SMILES | Potency [1] | Potency [2] | Potency [3] | Potency [4] | Potency [5] | Potency [6] | Potency [7] | Potency [8] | Potency [9] | Potency [10] | Potency [11] | Potency [12] | Potency [13] | Potency [14] | Potency [15] | Potency [16] | Potency [17] | Potency [18] | Potency [19]
1 | CCCC[P+](CCCC)(CCCC)CCCC | inactive | inactive | inactive | inactive | inactive | inactive | inactive | inactive | inactive | inactive | inactive | inactive | inactive | inactive | inactive | inactive | inactive | inactive | –
2 | C=C(C)C(=O)OCC(C)O (configuration not stated) | inactive | inactive | inactive | – | inactive | inactive | inactive | inactive | inactive | inactive | – | inactive | inactive | inactive | inactive | inactive | inactive | inactive | inactive
3 | O=C1NS(=O)(=O)c2ccccc21 | – | inactive | inactive | – | inactive | inactive | inactive | inactive | inactive | inactive | – | inactive | inactive | inactive | inactive | inactive | – | – | –
4 | O=C(Nc1ncc([N+](=O)[O-])s1)c1cccs1 | – | 26.6 µM (active) | 15 µM (active) | 0.668 µM (active) | inactive | inactive | inactive | inactive | inactive | inactive | – | inactive | inactive | inactive | inactive | inactive | inactive | – | 3.76 µM (active)
5 | CC(C)NCC(O)c1ccc(O)c(O)c1 (configuration not stated) | inactive | inactive | inactive | – | inactive | inactive | inactive | inactive | inactive | inactive | inactive | inactive | inactive | inactive | inactive | inactive | inactive | inactive | –
6 | CN1[C@@H]2CC(OC(=O)[C@H](CO)c3ccccc3)C[C@H]1[C@@H]1O[C@@H]12 (some centres not stated) | inactive | inactive | – | – | inactive | inactive | inactive | inactive | inactive | inactive | – | inactive | inactive | inactive | inactive | inactive | – | – | inactive
7 | CC(=O)CCC(=O)O | – | inactive | inactive | inactive | inactive | inactive | inactive | inactive | inactive | inactive | – | inactive | inactive | inactive | inactive | inactive | inactive | inactive | inactive
